{
  "source": "PubChem BioAssay (NCI)",
  "note": "Where “and” joins values, the source holds several entries; their conditions need not be identical. Identical values can stand only once. Compounds without any hit were thinned out: in the full panel of roughly 83,000, 20% have a hit.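 How to read the values: 0–100, growth inhibition (40 = 60% inhibited); 0, no net growth; -100 to 0, cell death (-40 = 40% of starting cells died; -100 = all dead).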 Calls of active or inactive are those of the source.",
  "data": [
    {"tested_on": "HT29 colon", "test": "NCI-60 one-dose screen, 48 h (100 = growth as untreated, 0 = no growth, -100 = all killed)", "conditions": "0.25 µM", "method": "(§1) Growth inhibition of the HT29 human tumor cell line is measured as a screen for anti-cancer activity. Cells are grown in 96 well plates and exposed to the test compound for 48 hours. Compounds are tested at a single concentration, which is 10^-5 M for most compounds. The reported endpoint is percent growth (GI% or GIPRCNT), where numbers from 0 - 100% represent growth inhibition, and numbers from -100% - 0 represent cell death. For example, a value of 40 represents 60% growth inhibition. A value of 0 means no net growth occurred over the course of the experiment. A value of -40 indicates 40% of cells at the beginning of the experiment died by the end of the experiment. A value of -100 means all cells are dead at the end of the experiment.\n(§2) NCI-60 Human Tumor Cell Lines Screen was performed using the standard one-dose NCI protocol, which is described in more detail at https://dtp.cancer.gov/discovery_development/nci-60/default.htm.\n(§3) Compounds with GIPRCNT values below 10 were considered active. Activity score was based on GIPRCNT using the following formula: […]\n(§4) Score is 0 for GIPRCNT values of 100 or above, 50 for GIPRCNT values of 0, and 100 for GIPRCNT values of -100.", "values": [
      {"compound": "CCCCCCCCCCCCCCCc1ccc(Cl)c(O)c1Cl", "note": "(tested in a mixture with another compound)", "growth": "43.1% (inactive)"}
    ]},
    {"tested_on": "HT29 colon", "test": "NCI-60 one-dose screen, 48 h (100 = growth as untreated, 0 = no growth, -100 = all killed)", "conditions": "1 µM", "method": "as §1, §2, §3, §4", "values": [
      {"compound": "CNC(=O)c1cc(Oc2ccc(CC(=O)Nc3cc(C(C)(C)C)nn3C)cc2)ccn1", "growth": "90.7% (inactive)"}
    ]},
    {"tested_on": "HT29 colon", "test": "NCI-60 one-dose screen, 48 h (100 = growth as untreated, 0 = no growth, -100 = all killed)", "conditions": "10 µM", "method": "as §1, §2, §3, §4", "values": [
      {"compound": "CC(C)(C)c1cc(NC(=O)Cc2ccc(-c3cnc4cc(-c5cnn(CCN6CCOCC6)c5)ccc4n3)cc2)no1", "growth": "25.9% (inactive)"},
      {"compound": "CCCCCCCCCCCCCCCc1ccc(Cl)c(O)c1Cl", "note": "(tested in a mixture with another compound)", "growth": "88% (inactive)"},
      {"compound": "CNC(=O)c1cc(Oc2ccc(CC(=O)Nc3cc(C(C)(C)C)nn3C)cc2)ccn1", "growth": "94.1% (inactive)"}
    ]},
    {"tested_on": "HT29 colon", "test": "NCI-60 one-dose screen, 48 h (100 = growth as untreated, 0 = no growth, -100 = all killed)", "conditions": "10 µM unless noted", "method": "as §1, §2, §3, §4", "values": [
      {"compound": "NC(=O)c1ccccc1OCC(O)CO", "note": "(stereo not given)", "growth": "105% (inactive)"},
      {"compound": "OCc1ccccn1", "growth": "104% (inactive)"},
      {"compound": "NS(=O)(=O)c1cc2c(cc1Cl)NC(C(Cl)Cl)NS2(=O)=O", "note": "(stereo not given)", "growth": "101% (inactive) and 114% (inactive)"},
      {"compound": "N#C/C(=C/c1c(O)ccc2ccccc12)C(N)=O", "growth": "101% (inactive)"},
      {"compound": "CC[N+](CC)(CC(=O)Nc1c(C)cccc1C)Cc1ccccc1", "growth": "101% (inactive) and 102% (inactive)"},
      {"compound": "COc1ccccc1NC(=O)OCC#CCOC(=O)Nc1ccccc1OC", "growth": "100% (inactive) and 103% (inactive)"},
      {"compound": "N#CC(C#N)=C/C=C/c1cccc([N+](=O)[O-])c1", "growth": "-19.6% (active) and -39.5% (active)"},
      {"compound": "Cc1ccc(S(=O)(=O)NCN2C(=O)c3ccccc3C2=O)cc1", "growth": "104% (inactive)"},
      {"compound": "CC(O)Cn1cnc2c1c(=O)n(C)c(=O)n2C", "note": "(stereo not given)", "growth": "109% (inactive)"},
      {"compound": "O=Nc1ccc(O)cc1", "growth": "97.4% (inactive) and 97.5% (inactive)"},
      {"compound": "Cn1cnc([N+](=O)[O-])c1Sc1ncnc2nc[nH]c12", "growth": "59.4% (inactive) and 73.2% (inactive)"},
      {"compound": "CN(C)c1ccc2nc3ccc(=[N+](C)C)cc-3sc2c1", "growth": "26.6% (inactive) and 19.8% (inactive) and 74.9% (inactive)"},
      {"compound": "CC(C(=O)O)n1cc(C#N)c(=O)[nH]c1=O", "note": "(stereo not given)", "growth": "110% (inactive) and 104% (inactive)"},
      {"compound": "CNc1ccc2nc3ccc(=[N+](C)C)cc-3sc2c1", "growth": "9.87% (active) and 38.1% (inactive)"},
      {"compound": "O=C(CN1CCOCC1)N1CCOCC1", "growth": "91% (inactive)"},
      {"compound": "OCCN1CCN(CCCN2c3ccccc3Sc3ccc(Cl)cc32)CC1", "growth": "1.64% (active) and 18.2% (inactive)"},
      {"compound": "CC(C)N=c1cc2n(-c3ccc(Cl)cc3)c3ccccc3nc-2cc1Nc1ccc(Cl)cc1", "growth": "0.808% (active) and 6.25% (active) and -28.1% (active)"},
      {"compound": "OC(CSc1ccccc1)CN1CCN(c2cccc(Cl)c2)CC1", "note": "(stereo not given)", "growth": "104% (inactive) and 96.5% (inactive)"},
      {"compound": "O=C(N/N=C/c1cccc2ccccc12)C1CC1", "growth": "102% (inactive) and 110% (inactive)"},
      {"compound": "NC(=S)NS(=O)(=O)c1ccc(N)cc1", "growth": "109% (inactive)"},
      {"compound": "O=C(/C=C\\c1ccnc2ccccc12)c1ccc([N+](=O)[O-])cc1", "growth": "70.3% (inactive) and 3.25% (active)"},
      {"compound": "CCOc1ccc2cc(-c3nn(CC4CCN(C)CC4)c4ncnc(N)c34)ccc2c1", "growth": "69.2% (inactive) and 9.92% (active)"},
      {"compound": "Oc1ccc(/C=C/c2ccccc2)cc1", "growth": "104% (inactive) and 84.8% (inactive)"},
      {"compound": "O=C(N/N=C/c1ccc2c(c1)OCO2)c1ccncc1", "growth": "101% (inactive) and 105% (inactive)"},
      {"compound": "CCN(CC)CCNc1cc(-c2cccc(OC(F)(F)F)c2)nc2ccc(N3CCCC3)cc12", "growth": "10.9% (inactive) and -11.1% (active) and 1.35% (active)"},
      {"compound": "COc1cc(C(=O)c2ccc3c(c2)OCO3)cc(OC)c1OC", "growth": "5.54% (active) and -1.28% (active)"},
      {"compound": "Cc1cccc(/C=C\\C(=O)c2ccccc2)c1", "growth": "91.9% (inactive) and 98.7% (inactive)"},
      {"compound": "CC1=NN(c2ccccc2)C(=O)C1C(=O)c1ccccc1", "note": "(stereo not given)", "growth": "107% (inactive)"},
      {"compound": "Oc1ccccc1/C=N\\NC(=S)N/N=C/c1ccccc1O", "growth": "39.1% (inactive) and 54.6% (inactive)"},
      {"compound": "Cn1cc(-c2cc3c(Nc4ccc(CC(=O)Nc5cc(C(C)(C)C)on5)cc4)ncnc3[nH]2)cn1", "growth": "-8.17% (active) and -11.7% (active)"},
      {"compound": "Cc1ccc(S(=O)(=O)Nc2nc3ccccc3nc2Nc2ccc3nsnc3c2)cc1", "growth": "47.5% (inactive) and 63.2% (inactive)"},
      {"compound": "Nc1cc(-c2cccc(OC(F)(F)F)c2)nc2ccc(N3CCCC3)cc12", "growth": "1.32% (active) and 5.14% (active) and -8.94% (active)"},
      {"compound": "CCOC(=O)Nc1nc2ccccc2[nH]1", "growth": "104% (inactive) and 20.8% (inactive)"}
    ]},
    {"tested_on": "HT29 colon", "test": "NCI-60 one-dose screen, 48 h (100 = growth as untreated, 0 = no growth, -100 = all killed)", "conditions": "30 µM", "method": "as §1, §2, §3, §4", "values": [
      {"compound": "CC(C)(C)c1cc(NC(=O)Cc2ccc(-c3cnc4cc(-c5cnn(CCN6CCOCC6)c5)ccc4n3)cc2)no1", "growth": "31.2% (inactive)"},
      {"compound": "CNC(=O)c1cc(Oc2ccc(CC(=O)Nc3cc(C(C)(C)C)nn3C)cc2)ccn1", "growth": "86.5% (inactive)"}
    ]}
  ]
}
